# Results taken from PubChem BioAssay (NCI).
# Where “and” joins values, the source holds several entries; their conditions need not be identical. Identical values can stand only once. This is part of a sample that, as a whole, favours compounds with a hit. Of some 79,000 tested, about 15% had one in any assay. A number with no mark means an inactive call. Calls of active or inactive are those of the source. Cut-off read from the data, not from the text of the source: active = growth inhibition above about 70%; inactive = the rest.
# Columns and labels:
# [1] = NCI Yeast Anticancer Drug Screen. Data for the wt1 strain (AID 149);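 note: 0% = growth of vehicle-treated wt1 cultures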; conditions: S. cerevisiae wt1 strain (SPY 50644) growth inhibition, active compounds read high
# Method in brief: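 wt1 yeast, compound-treated; % growth inhibition vs vehicle control.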
# [2] = NCI Yeast Anticancer Drug Screen. Data for the rad50EPP+ strain (AID 151);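 note: 0% = growth of vehicle-treated control cultures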; conditions: S. cerevisiae rad50 mutant strain, active compounds read high
# Method in brief: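 Read-out is yeast growth inhibition relative to vehicle; cells used were the rad50EPP+ strain.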
# [3] = NCI Yeast Anticancer Drug Screen. Data for the mec2-1 strain (AID 157); conditions: S. cerevisiae mec2-1 strain, active compounds read high
# Method in brief: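 Using mec2-1 yeast: add compound, measure growth, express inhibition versus vehicle-treated cultures.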
# [4] = NCI Yeast Anticancer Drug Screen. Data for the rad14 strain (AID 159);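 note: 0% = growth of vehicle-treated control cultures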; conditions: S. cerevisiae rad14 strain growth inhibition, active compounds read high
# Method in brief: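 Test compounds were applied to a repair-deficient yeast strain. Its growth was then compared with that of cultures given vehicle alone, and inhibition was expressed relative to those controls.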
# [5] = NCI Yeast Anticancer Drug Screen. Data for the sgs1 mgt1 strain (AID 161);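 note: 0% = growth of cultures given vehicle only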; conditions: S. cerevisiae sgs1 mgt1 strain, active compounds read high
# Method in brief: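 Percent growth inhibition was derived by comparing compound-exposed mutant yeast with vehicle-exposed cultures. The strain carries alterations in DNA damage repair.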
# [6] = NCI Yeast Anticancer Drug Screen. Data for the CLN2oe strain (AID 163);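 note: 0% = growth of vehicle-only control cultures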; conditions: S. cerevisiae CLN2oe strain, active compounds read high
# Method in brief: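 Whole-cell yeast growth assay. A strain engineered for altered cell-cycle control received compound, and inhibition relative to vehicle-treated cultures was recorded.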
# [7] = NCI Yeast Anticancer Drug Screen. Data for the cln2 rad14 strain (AID 165);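 note: 0% = growth equal to vehicle treated cultures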; conditions: S. cerevisiae cln2 rad14 strain, active compounds read high
# Method in brief: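 Yeast strain cln2 rad14, bearing defects in cell cycle control and DNA repair, serves as the test system; values reflect growth inhibition compared with vehicle.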
# [8] = NCI Yeast Anticancer Drug Screen. Data for the bub3 strain (AID 167); conditions: S. cerevisiae bub3 mutant strain, active compounds read high
# Method in brief: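 Yeast carrying a defined mutation is treated with each compound, and growth is compared with that of vehicle-exposed cells to give inhibition.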
# [9] = NCI Yeast Anticancer Drug Screen. Data for the wt2 strain (AID 169);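 note: 0% = growth of vehicle-treated yeast cultures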; conditions: S. cerevisiae wt2 strain growth inhibition, active compounds read high
# Method in brief: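 Treated yeast vs. vehicle-treated yeast: growth inhibition determined.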
# [10] = NCI Yeast Anticancer Drug Screen. Data for the mlh1 strain (AID 171);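 note: 0% = growth of vehicle-treated control cultures of the same strain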; conditions: S. cerevisiae mlh1 strain growth inhibition, active compounds read high
# Method in brief: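 A yeast strain with a defined genetic lesion serves as the test organism. Cultures receive compound or vehicle, and growth is measured.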
# [11] = NCI Yeast Anticancer Drug Screen. Data for the sgs1 strain (AID 173);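 note: 0% = growth of vehicle-only control cultures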; conditions: S. cerevisiae sgs1 mutant, active compounds read high
# Method in brief: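 A genetically defined yeast mutant is incubated with the test compound, and its growth is compared to that of the same strain given vehicle.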
# [12] = NCI Yeast Anticancer Drug Screen. Data for the mlh1 rad18 strain (AID 175); conditions: S. cerevisiae mlh1 rad18 strain growth inhibition, active compounds read high
# Method in brief: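 Steps: expose repair-defective yeast to compound; measure growth; express inhibition against vehicle-treated controls.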
# [13] = NCI Yeast Anticancer Drug Screen. Data for the rad18 strain (AID 177); conditions: S. cerevisiae rad18 mutant growth inhibition, active compounds read high
# Method in brief: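 Measured value is growth inhibition of a yeast strain bearing a DNA repair alteration, referenced to vehicle-treated cells.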
# [14] = NCI Yeast Anticancer Drug Screen. Data for the rad50 strain (AID 155);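 note: 0% = growth of vehicle-only cultures of the same strain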; conditions: S. cerevisiae rad50 strain growth inhibition, active compounds read high
# Method in brief: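 Genetically altered yeast (DNA repair pathway); compound treatment; growth inhibition vs vehicle ctrl.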
# [15] = NCI Yeast Anticancer Drug Screen. Data for the mgt1 strain (AID 153); conditions: S. cerevisiae mgt1 mutant growth inhibition, active compounds read high
# Method in brief: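 Measured: inhibition of mgt1 yeast growth by compound, normalized to vehicle-treated cultures.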
# [16] = at 5.0 µM (retest, dose inferred, filed as 0.5)
# [17] = at 50.0 µM (retest, dose inferred, filed as 5.0)
compound,measurement,setting,value
O=S(=O)(CCC[C@H]1[C@@H](CCOCc2ccccc2)C2CCCN1O2)c1ccccc1 (stereo partly specified),growth inhibition,[1]; at 1.2 µM,2%
same,growth inhibition,[1]; at 3.7 µM,2%
same,growth inhibition,[1]; at 11.0 µM,1%
same,growth inhibition,[1]; at 33.0 µM,1%
same,growth inhibition,[1]; at 100.0 µM,19%
same,growth inhibition,[2]; at 1.2 µM,0%
same,growth inhibition,[2]; at 3.7 µM,-1%
same,growth inhibition,[2]; at 11.0 µM,2%
same,growth inhibition,[2]; at 33.0 µM,2%
same,growth inhibition,[2]; at 100.0 µM,4%
same,growth inhibition,[3]; at 1.2 µM,4%
same,growth inhibition,[3]; at 3.7 µM,4%
same,growth inhibition,[3]; [16],-9%
same,growth inhibition,[3]; at 11.0 µM,5%
same,growth inhibition,[3]; at 33.0 µM,13%
same,growth inhibition,[3]; [17],-22%
same,growth inhibition,[3]; at 50.0 µM,-19.2%
same,growth inhibition,[3]; at 100.0 µM,27%
same,growth inhibition,[4]; at 1.2 µM,1%
same,growth inhibition,[4]; at 3.7 µM,-3%
same,growth inhibition,[4]; at 11.0 µM,3%
same,growth inhibition,[4]; at 33.0 µM,10%
same,growth inhibition,[4]; at 100.0 µM,25%
same,growth inhibition,[5]; [16],9%
same,growth inhibition,[5]; [17],20%
same,growth inhibition,[5]; at 50.0 µM,-23.6%
same,growth inhibition,[6]; at 1.2 µM,1%
same,growth inhibition,[6]; at 3.7 µM,6%
same,growth inhibition,[6]; at 11.0 µM,5%
same,growth inhibition,[6]; at 33.0 µM,16%
same,growth inhibition,[6]; at 100.0 µM,37%
same,growth inhibition,[7]; [16],-7%
same,growth inhibition,[7]; [17],46%
same,growth inhibition,[7]; at 50.0 µM,42.5%
same,growth inhibition,[8]; at 1.2 µM,1%
same,growth inhibition,[8]; at 3.7 µM,2%
same,growth inhibition,[8]; [16],22%
same,growth inhibition,[8]; at 11.0 µM,2%
same,growth inhibition,[8]; at 33.0 µM,6%
same,growth inhibition,[8]; [17],10%
same,growth inhibition,[8]; at 50.0 µM,-12.1%
same,growth inhibition,[8]; at 100.0 µM,12%
same,growth inhibition,[9]; at 1.2 µM,-1%
same,growth inhibition,[9]; at 3.7 µM,-1%
same,growth inhibition,[9]; at 11.0 µM,-3%
same,growth inhibition,[9]; at 33.0 µM,2%
same,growth inhibition,[9]; at 100.0 µM,26%
same,growth inhibition,[10]; at 1.2 µM,3%
same,growth inhibition,[10]; at 3.7 µM,3%
same,growth inhibition,[10]; at 11.0 µM,1%
same,growth inhibition,[10]; at 33.0 µM,7%
same,growth inhibition,[10]; at 100.0 µM,26%
same,growth inhibition,[11]; at 1.2 µM,2%
same,growth inhibition,[11]; at 3.7 µM,3%
same,growth inhibition,[11]; at 11.0 µM,2%
same,growth inhibition,[11]; at 33.0 µM,19%
same,growth inhibition,[11]; at 100.0 µM,41%
same,growth inhibition,[12]; [16],-14%
same,growth inhibition,[12]; [17],-2%
same,growth inhibition,[12]; at 50.0 µM,0.4%
same,growth inhibition,[13]; at 1.2 µM,2%
same,growth inhibition,[13]; at 3.7 µM,6%
same,growth inhibition,[13]; at 11.0 µM,4%
same,growth inhibition,[13]; at 33.0 µM,7%
same,growth inhibition,[13]; at 100.0 µM,19%
CC(C)c1ccc(O)c(=O)cc1,growth inhibition,[14]; [16],6% and 0%
same,growth inhibition,[14]; [17],42% and 28% and -1%
same,growth inhibition,[14]; at 50.0 µM,91.8% (active) and 92.7% (active) and 92.8% (active)
same,growth inhibition,[3]; [16],2% and -1%
same,growth inhibition,[3]; [17],50% and 57% and 7%
same,growth inhibition,[3]; at 50.0 µM,93.8% (active) and 94.7% (active) and 94.6% (active)
same,growth inhibition,[5]; [16],4% and 6%
same,growth inhibition,[5]; [17],42% and 31% and 1%
same,growth inhibition,[5]; at 50.0 µM,93.5% (active) and 94% (active) and 93% (active)
same,growth inhibition,[7]; [16],6% and 5% and -1%
same,growth inhibition,[7]; [17],21% and 15% and 2%
same,growth inhibition,[7]; at 50.0 µM,91.3% (active) and 90.5% (active) and 91.5% (active)
same,growth inhibition,[8]; [16],0% and -1% and -5%
same,growth inhibition,[8]; [17],48% and 56% and -2%
same,growth inhibition,[8]; at 50.0 µM,92.7% (active) and 93.3% (active) and 92.8% (active)
same,growth inhibition,[12]; [16],5% and 6% and 2%
same,growth inhibition,[12]; [17],45% and 43% and -2%
same,growth inhibition,[12]; at 50.0 µM,91.2% (active) and 92.4% (active) and 92.1% (active)
COc1ccc(C(=O)OCCc2ccccc2)cc1,growth inhibition,[1]; at 1.2 µM,-2%
same,growth inhibition,[1]; at 3.7 µM,-5%
same,growth inhibition,[1]; at 11.0 µM,-5%
same,growth inhibition,[1]; at 33.0 µM,-7%
same,growth inhibition,[1]; at 100.0 µM,-8%
same,growth inhibition,[15]; at 1.2 µM,-4%
same,growth inhibition,[15]; at 3.7 µM,-3%
same,growth inhibition,[15]; at 11.0 µM,-3%
same,growth inhibition,[15]; at 33.0 µM,-5%
same,growth inhibition,[15]; at 100.0 µM,-4%
same,growth inhibition,[14]; at 1.2 µM,6%
same,growth inhibition,[14]; at 3.7 µM,3%
same,growth inhibition,[14]; [16],-3%
same,growth inhibition,[14]; at 11.0 µM,1%
same,growth inhibition,[14]; at 33.0 µM,13%
same,growth inhibition,[14]; [17],23%
same,growth inhibition,[14]; at 50.0 µM,-7.35%
same,growth inhibition,[14]; at 100.0 µM,9%
same,growth inhibition,[3]; at 1.2 µM,-1%
same,growth inhibition,[3]; at 3.7 µM,-4%
same,growth inhibition,[3]; [16],-28%
same,growth inhibition,[3]; at 11.0 µM,-4%
same,growth inhibition,[3]; at 33.0 µM,-5%
same,growth inhibition,[3]; [17],-14%
same,growth inhibition,[3]; at 50.0 µM,1.85%
same,growth inhibition,[3]; at 100.0 µM,-5%
same,growth inhibition,[4]; at 1.2 µM,5%
same,growth inhibition,[4]; at 3.7 µM,0%
same,growth inhibition,[4]; at 11.0 µM,-6%
same,growth inhibition,[4]; at 33.0 µM,3%
same,growth inhibition,[4]; at 100.0 µM,4%
same,growth inhibition,[5]; [16],7%
same,growth inhibition,[5]; [17],32%
same,growth inhibition,[5]; at 50.0 µM,6.8%
same,growth inhibition,[6]; at 1.2 µM,-3%
same,growth inhibition,[6]; at 3.7 µM,-9%
same,growth inhibition,[6]; at 11.0 µM,-10%
same,growth inhibition,[6]; at 33.0 µM,-7%
same,growth inhibition,[6]; at 100.0 µM,-6%
same,growth inhibition,[7]; [16],-1%
same,growth inhibition,[7]; [17],-2%
same,growth inhibition,[7]; at 50.0 µM,-10.5%
same,growth inhibition,[8]; at 1.2 µM,2%
same,growth inhibition,[8]; at 3.7 µM,12%
same,growth inhibition,[8]; [16],20%
same,growth inhibition,[8]; at 11.0 µM,16%
same,growth inhibition,[8]; at 33.0 µM,34%
same,growth inhibition,[8]; [17],79% (active)
same,growth inhibition,[8]; at 50.0 µM,56.5%
same,growth inhibition,[8]; at 100.0 µM,34%
same,growth inhibition,[9]; at 1.2 µM,-6%
same,growth inhibition,[9]; at 3.7 µM,-9%
same,growth inhibition,[9]; at 11.0 µM,-3%
same,growth inhibition,[9]; at 33.0 µM,-12%
same,growth inhibition,[9]; at 100.0 µM,-8%
same,growth inhibition,[10]; at 1.2 µM,0%
same,growth inhibition,[10]; at 3.7 µM,0%
same,growth inhibition,[10]; at 11.0 µM,-5%
same,growth inhibition,[10]; at 33.0 µM,1%
same,growth inhibition,[10]; at 100.0 µM,9%
same,growth inhibition,[12]; [16],10%
same,growth inhibition,[12]; [17],64%
same,growth inhibition,[12]; at 50.0 µM,-16.4%
same,growth inhibition,[13]; at 1.2 µM,3%
same,growth inhibition,[13]; at 3.7 µM,3%
same,growth inhibition,[13]; at 11.0 µM,0%
same,growth inhibition,[13]; at 33.0 µM,9%
same,growth inhibition,[13]; at 100.0 µM,8%
